Source: PubChem BioAssay
Calls of active or inactive are those of the source.

Tests used:
Albumin (Bos taurus) = Albumin (Bos taurus) (UniProt P02769); assay: bovine serum albumin binders on microarray, profiling panel, artefact control for SMM control protein annotation, biochemical, small-molecule microarray, Alexa647 label, 635/667 nm fluorescence (AID 1118); conditions: BSA-A647 binding, fluorescence 635 nm, higher = more signal;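 note: score merges 667 nm emission intensity and signal-to-noise per printed compound spot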
[1] = small-molecule microarray binders of probe aXIP, primary screen, biochemical, NeuroSMM set, 635/667 nm fluorescence (AID 1119); conditions: higher = more signal, called active from +8 up or from −8 down;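 note: probe is the protein aXip251-270 applied at 1 µg/mL to compound-printed slides; binding of probe to printed compounds measured as 667 nm fluorescence plus signal to noise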
[2] = small-molecule binders of probe aNOTCH3, primary screen, biochemical, small-molecule microarray, 635/667 nm fluorescence (AID 1120); conditions: higher = more signal;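 note: probe is a biotin-tagged antibody raised against NOTCH3 rather than NOTCH3 protein; score merges spot fluorescence near 667 nm with spot signal to noise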
[3] = small-molecule binders of probe aNOTCH2, primary screen, biochemical, small-molecule microarray, 635/667 nm fluorescence (AID 1121); conditions: higher = more signal;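 note: score merges feature fluorescence read at 667 nm with its signal to noise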
[4] = biological target: Carbonic anhydrase 2 (Homo sapiens) (UniProt P00918); assay: CAII small-molecule binders, profiling panel, biochemical, small-molecule microarray, Alexa647-labelled CAII (AID 1122); conditions: CAII-A647 binding fluorescence, higher = more signal
[5] = COS7 lysate on small-molecule microarray, probe aHis, 635 nm (AID 1123); conditions: COS7 cell lysate, fluorescence, higher = more signal;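 note: z-score combines 667nm fluorescence intensity with signal-to-noise per printed compound spot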
[6] = compound binding in COS7 lysate, probe aLAP1, primary screen, cell lysate, small-molecule microarray (AID 1124); conditions: probe aLAP1, fluorescence, higher = more signal;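 note: lysate comes from COS7 cells expressing LAP1 and is applied at 0.3 µg/mL; score merges spot fluorescence near 667 nm with signal-to-noise over triplicate slides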
Sam68 (KHDRBS1) = assay: Sam68 small-molecule binders, primary screen, biochemical, small-molecule microarray, 635 nm fluorescence (AID 1125); conditions: small-molecule microarray binding, higher = more signal;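 note: score merges 667 nm channel intensity with signal to noise over triplicate slides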
[7] = test system: Chordin-like protein 2 (CHRDL2); assay: CHRDL2 small-molecule binders, primary screen, biochemical, small-molecule microarray, 635 nm fluorescence (AID 1126); conditions: small-molecule microarray binding, fluorescence 635 nm; higher = more signal;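 note: printed compound slides probed with Chrdl2 protein at 4 µg/mL for 1 h at 4 C; score merges 667 nm emission intensity with signal to noise over three replicate slides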
[8] = biological target: Concanavalin-A (Canavalia ensiformis) (UniProt P02866); assay: ConA small-molecule binders, primary screen, artefact control for SMM control protein annotation, biochemical, small-molecule microarray, Alexa647 label, 635 nm (AID 1127); conditions: ConA-A647 binding fluorescence, higher = more signal;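 note: z combines 667 nm emission intensity with signal-to-noise across three replicate slides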
[9] = anti-His antibody binders, primary screen, artefact control for SMM control protein annotation, biochemical, small-molecule microarray, 635 nm fluorescence (AID 1128); conditions: anti-His Alexa647 antibody binding, higher = more signal;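 note: score merges feature fluorescence with signal-to-noise for each printed compound spot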
[10] = test system: Human papillomavirus type 1a E7 protein (residues 1-88); assay: HPV1a E7 small-molecule binders, primary screen, biochemical, small-molecule microarray, residues 1-88, 635 nm (AID 1129); conditions: small-molecule microarray binding, fluorescence 635 nm; higher = more signal
[11] = biological target: Focal adhesion kinase 1 (Homo sapiens) (UniProt Q05397); assay: small-molecule microarray binders of FAK, primary screen, biochemical, 635/667 nm fluorescence, BSA, DTT (AID 1130); conditions: PTK2 binding, 635 nm fluorescence, higher = more signal;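 note: composite of spot emission at 667 nm and signal to noise over triplicate slides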
[12] = test system: Fibrinogen (Alexa647-labelled); assay: fibrinogen binders on compound microarrays, profiling panel, artefact control for SMM control-protein annotation, biochemical, small-molecule microarray, 635/667 nm fluorescence (AID 1131); conditions: fibrinogen-A647 binding fluorescence, higher = more signal;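 note: z-score merges 667 nm fluorescence with per-spot signal-to-noise over triplicate slides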
[13] = biological target: Follistatin (Homo sapiens) (UniProt P19883); assay: follistatin binders on small-molecule microarrays, primary screen, biochemical, small-molecule microarray, 635/667 nm fluorescence (AID 1132); conditions: FST binding, 635 nm fluorescence, higher = more signal
[14] = biological target: Fibroblast growth factor 2 (Homo sapiens) (UniProt P09038); assay: FGF2 binders on small-molecule microarrays, primary screen, biochemical, small-molecule microarray, 635/667 nm fluorescence (AID 1133); conditions: small-molecule microarray binding, FGF2, fluorescence 635/667; higher = more signal
[15] = mitochondrial membrane potential change in A549 cells, profiling panel, cell-based, JC-1 fluorescence, basal, 24 h, 100 nL (AID 1138); conditions: higher = more signal;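 note: A549 lung adenocarcinoma cells under basal conditions with no added stimulus; test concentration not given here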
Lefty1 = Lefty1 binders on small-molecule microarrays, primary screen, biochemical, small-molecule microarray, 635/667 nm fluorescence (AID 1139); conditions: small-molecule microarray binding, fluorescence 635/667; higher = more signal
[16] = test system: wheat germ agglutinin (Triticum aestivum), Alexa647-labelled; assay: wheat germ agglutinin binders on compound microarrays, profiling panel, artefact control for SMM control-protein annotation, biochemical, small-molecule microarray, 635/667 nm fluorescence (AID 1140); conditions: WGA-A647 binding, 635 nm fluorescence, higher = more signal;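 note: score merges 667 nm feature emission with signal to noise over triplicate slides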
[17] = biological target: Luciferin 4-monooxygenase (Photinus pyralis) (UniProt P08659); assay: firefly luciferase enzyme inhibitors, primary screen, biochemical, luminescence, purified enzyme, 2006 set (AID 1141); conditions: SteadyGlo luminescence, 30 min, higher = more signal, called active from +8 up or from −8 down;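 note: cell-free assay with purified firefly luciferase at 100 ng per well in PBS; test concentration not given here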
Luciferin 4-monooxygenase (Photinus pyralis), sequence (P08659 whole entry, looked up): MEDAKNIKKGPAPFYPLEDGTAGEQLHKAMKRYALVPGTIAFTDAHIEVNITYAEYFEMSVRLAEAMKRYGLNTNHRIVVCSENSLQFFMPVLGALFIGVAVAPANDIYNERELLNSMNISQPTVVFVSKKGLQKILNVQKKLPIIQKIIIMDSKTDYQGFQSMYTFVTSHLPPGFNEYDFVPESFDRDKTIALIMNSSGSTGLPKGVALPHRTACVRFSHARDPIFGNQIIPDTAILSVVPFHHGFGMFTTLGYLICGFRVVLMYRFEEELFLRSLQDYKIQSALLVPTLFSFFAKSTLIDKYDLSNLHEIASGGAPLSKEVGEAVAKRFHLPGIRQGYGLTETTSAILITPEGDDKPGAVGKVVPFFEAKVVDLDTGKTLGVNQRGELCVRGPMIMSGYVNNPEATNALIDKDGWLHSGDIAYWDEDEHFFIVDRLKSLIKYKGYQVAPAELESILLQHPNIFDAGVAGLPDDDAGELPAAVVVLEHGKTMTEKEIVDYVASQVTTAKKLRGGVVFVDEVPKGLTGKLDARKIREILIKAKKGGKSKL

Albumin (Bos taurus), sequence (P02769 whole entry, looked up): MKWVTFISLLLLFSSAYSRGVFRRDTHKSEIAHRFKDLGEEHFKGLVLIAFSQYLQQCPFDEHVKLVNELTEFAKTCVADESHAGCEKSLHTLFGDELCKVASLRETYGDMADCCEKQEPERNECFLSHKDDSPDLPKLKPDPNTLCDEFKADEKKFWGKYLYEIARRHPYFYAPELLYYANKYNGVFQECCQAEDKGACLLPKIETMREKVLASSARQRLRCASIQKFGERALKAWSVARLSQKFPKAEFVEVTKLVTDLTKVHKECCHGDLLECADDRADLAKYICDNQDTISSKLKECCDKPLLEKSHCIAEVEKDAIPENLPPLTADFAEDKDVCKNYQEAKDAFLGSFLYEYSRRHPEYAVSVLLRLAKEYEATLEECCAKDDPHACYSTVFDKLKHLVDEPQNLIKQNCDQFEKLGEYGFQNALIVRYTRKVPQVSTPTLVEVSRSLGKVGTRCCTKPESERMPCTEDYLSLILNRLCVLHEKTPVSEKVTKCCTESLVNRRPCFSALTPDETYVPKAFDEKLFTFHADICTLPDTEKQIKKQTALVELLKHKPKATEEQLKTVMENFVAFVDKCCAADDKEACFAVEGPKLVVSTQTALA
Focal adhesion kinase 1 (Homo sapiens), sequence (Q05397 whole entry, looked up): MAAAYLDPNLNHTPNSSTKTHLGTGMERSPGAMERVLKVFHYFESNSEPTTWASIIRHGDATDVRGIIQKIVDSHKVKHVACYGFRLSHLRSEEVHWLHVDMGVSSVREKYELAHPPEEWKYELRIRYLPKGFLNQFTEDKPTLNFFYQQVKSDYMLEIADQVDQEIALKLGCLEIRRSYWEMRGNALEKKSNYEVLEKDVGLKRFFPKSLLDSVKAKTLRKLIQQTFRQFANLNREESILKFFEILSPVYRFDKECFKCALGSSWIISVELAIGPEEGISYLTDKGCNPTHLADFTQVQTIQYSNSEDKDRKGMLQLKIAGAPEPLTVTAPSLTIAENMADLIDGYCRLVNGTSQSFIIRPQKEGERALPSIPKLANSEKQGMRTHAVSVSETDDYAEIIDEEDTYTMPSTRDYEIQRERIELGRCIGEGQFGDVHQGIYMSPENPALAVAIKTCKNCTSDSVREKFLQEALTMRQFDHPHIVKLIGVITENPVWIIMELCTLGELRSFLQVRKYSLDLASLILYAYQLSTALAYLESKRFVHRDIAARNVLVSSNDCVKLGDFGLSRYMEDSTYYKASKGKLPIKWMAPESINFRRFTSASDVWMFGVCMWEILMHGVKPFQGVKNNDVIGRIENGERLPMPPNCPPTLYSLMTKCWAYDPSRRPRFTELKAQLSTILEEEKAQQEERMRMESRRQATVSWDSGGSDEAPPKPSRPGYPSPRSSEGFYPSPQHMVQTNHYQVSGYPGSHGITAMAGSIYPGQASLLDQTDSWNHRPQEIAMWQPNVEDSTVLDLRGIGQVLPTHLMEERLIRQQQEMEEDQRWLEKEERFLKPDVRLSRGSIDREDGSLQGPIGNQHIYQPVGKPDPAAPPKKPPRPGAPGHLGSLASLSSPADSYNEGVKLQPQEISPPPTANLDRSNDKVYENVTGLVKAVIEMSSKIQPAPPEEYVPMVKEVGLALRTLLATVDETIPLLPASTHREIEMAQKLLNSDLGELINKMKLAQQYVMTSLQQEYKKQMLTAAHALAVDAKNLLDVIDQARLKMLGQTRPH
Follistatin (Homo sapiens), sequence (P19883 whole entry, looked up): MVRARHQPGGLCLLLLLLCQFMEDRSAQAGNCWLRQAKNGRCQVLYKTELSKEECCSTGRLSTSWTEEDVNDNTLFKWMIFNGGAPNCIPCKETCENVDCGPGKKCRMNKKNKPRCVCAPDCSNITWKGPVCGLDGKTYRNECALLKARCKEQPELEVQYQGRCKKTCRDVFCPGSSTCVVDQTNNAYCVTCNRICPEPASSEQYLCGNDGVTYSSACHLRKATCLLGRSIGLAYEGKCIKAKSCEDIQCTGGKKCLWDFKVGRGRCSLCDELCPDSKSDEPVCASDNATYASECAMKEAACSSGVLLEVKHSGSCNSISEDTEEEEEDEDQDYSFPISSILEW
Fibroblast growth factor 2 (Homo sapiens), sequence (P09038 whole entry, looked up): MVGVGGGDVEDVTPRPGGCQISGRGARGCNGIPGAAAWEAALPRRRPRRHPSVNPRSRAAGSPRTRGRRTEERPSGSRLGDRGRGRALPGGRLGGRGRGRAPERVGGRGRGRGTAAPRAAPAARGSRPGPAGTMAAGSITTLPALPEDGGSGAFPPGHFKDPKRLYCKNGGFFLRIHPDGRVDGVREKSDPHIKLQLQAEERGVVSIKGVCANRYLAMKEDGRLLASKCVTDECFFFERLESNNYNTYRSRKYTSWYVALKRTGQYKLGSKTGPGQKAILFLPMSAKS
Concanavalin-A (Canavalia ensiformis), sequence (P02866 whole entry, looked up): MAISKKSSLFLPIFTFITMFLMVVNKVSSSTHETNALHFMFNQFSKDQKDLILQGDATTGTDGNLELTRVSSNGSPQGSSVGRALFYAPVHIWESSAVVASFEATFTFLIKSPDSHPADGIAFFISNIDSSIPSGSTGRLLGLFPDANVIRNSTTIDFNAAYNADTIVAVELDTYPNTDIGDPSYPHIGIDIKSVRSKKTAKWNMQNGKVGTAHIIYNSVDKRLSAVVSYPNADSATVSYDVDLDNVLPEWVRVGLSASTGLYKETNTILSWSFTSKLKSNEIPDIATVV

Structure (SMILES)	composite z-score (Albumin (Bos taurus))	composite Z-score [1]	composite z-score [2]	composite z-score [3]	composite z-score [4]	composite z-score [5]	composite z-score [6]	composite z-score (Sam68 (KHDRBS1))	composite z-score [7]	composite z-score [8]	composite z-score [9]	composite z-score [10]	composite z-score [11]	composite z-score [12]	composite z-score [13]	composite z-score [14]	z-score [15]	composite z-score (Lefty1)	composite z-score [16]	z-score [17]
C[C@@H]1CC[C@H]2C(=O)O[C@@H](COc3ccc(C(C)(C)C)cc3)CN2[C@@H]1c1ccc(Br)cc1	0.0192	-0.695 (inactive)	-0.21	-0.14	-0.408	-0.0056	-0.239	-0.558	-0.614	-0.619	2.71	-0.741	0.225	0.172	-0.0473	-0.62	0.841	-0.255	-0.383	-0.864 (inactive)
COC(=O)[C@@H]1CC[C@H](C)[C@@H](c2ccc(C)cc2)N1C(=O)c1ccc(C=NO[C@@H](C)c2cn([C@H](CO)Cc3ccccc3)nn2)cc1	0.597	-0.222 (inactive)	0.217	-0.09	0.097	1.2	-0.151	1.32	0.892	0.81	1.37	1.13	0.262	0.648	0.717	1.16	1.04	1.23	0.147	-0.249 (inactive)
CO[C@H]1COC(=O)[C@H](C)NC(=O)CC=C[C@@H](C)[C@H](OC)COC(=O)[C@@H](OCc2ccccc2)C=C[C@@H]1C	-0.744	-0.0157 (inactive)	-0.068	-0.0657	-0.722	-0.724	-0.198	-0.206	1.06	-0.909	-0.435	-0.611	-0.329	0.029	1.21	0.618	0.805	0.529	-1.25	-0.231 (inactive)
C[C@H]1CC[C@H]2C(=O)OC(CO)CN2[C@@H]1c1ccc(Br)cc1 (stereo not given in full)	0.0691	0.456 (inactive)	-0.0647	-0.192	-0.244	-0.416	-0.311	0.253	0.453	-0.17	0.58	-0.805	-0.442	0.276	0.124	-0.153	-0.486	-0.0811	0.162	-0.0741 (inactive)
CC(CCN1CCCCc2nc(C)c(C)cc21)=NO[C@H](C)c1cn([C@H](CO)Cc2ccccc2)nn1	0.583	0.26 (inactive)	-0.0076	-0.135	-0.274	0.558	-0.129	0.321	1.32	0.0631	0.566	-0.556	-0.0044	0.339	0.965	1.01	0.0726	1.08	-0.154	-1.09 (inactive)
COC(=O)[C@@H]1CC[C@H](C)[C@@H](c2ccc(C)cc2)N1C(=O)c1ccc(C=NO[C@H](C)c2cn([C@H](CO)Cc3ccccc3)nn2)cc1	0.279	0.402 (inactive)	0.217	0.111	0.233	-0.141	0.452	1.02	0.684	0.653	0.762	1.04	0.926	-0.466	0.738	0.377	-0.406	0.957	0.295	0.184 (inactive)
Cn1c(=O)n2n(c1=O)[C@H]1[C@H](O)[C@@H]3O[C@@H]3C(=O)[C@H]1CC2	-0.161	-0.301 (inactive)	-0.172	-0.124	-0.0126	-0.0596	0.0837	0.327	0.387	0.513	-0.0542	0.827	-0.515	0.289	0.537	0.348	-0.572	0.455	0.138	-0.28 (inactive)
CCOC(=O)[C@H](Cc1ccccc1)NC(=O)CCC1CC(OC(=O)NCCc2ccc(F)cc2)CC2(CCCC(COC(=O)NCc3ccccc3)O2)O1 (stereo not given in full)	0.0213	0.42 (inactive)	-0.0711	-0.124	0.108	0.244	-0.106	1.2	0.468	0.477	0.704	1.04	0.254	0.282	0.63	0.473	0.216	0.833	0.115	0.877 (inactive)
CC(C)CON=C1C[C@@H](O)[C@@H](O)[C@@H]2[C@@H]3C(=O)N(c4cccc(Oc5ccccc5)c4)C(=O)[C@@H]3CC[C@@H]12	0.621	0.0388 (inactive)	-0.0377	-0.121	0.418	1.04	0.118	1.17	0.232	1.13	0.89	0.762	0.0599	1.02	0.266	0.314	-0.289	0.13	0.561	-0.172 (inactive)
CCOC(=O)[C@H](CC(C)C)NC(=O)CCC1CC(OC(=O)NCc2cccc3ccccc23)CC2(CCCC(COC(=O)NCc3cccc(C(F)(F)F)c3)O2)O1 (stereo not given in full)	-0.105	0.041 (inactive)	-0.0113	-0.146	-0.0249	0.0261	0.127	0.046	0.964	0.139	-0.206	0.492	-0.0868	0.52	0.312	0.231	0.841	0.42	0.0501	0.421 (inactive)
CO[C@@H]1COC(=O)[C@@H](C)COC(=O)[C@@H](C)NC(=O)CC=C[C@@H]1C	-0.647	-0.377 (inactive)	-0.16	-0.208	-0.425	-0.566	0.262	0.0411	1.6	-0.988	0.548	-0.727	-0.149	-1.27	0.679	1.7	-1.24	1.43	0.224	0.138 (inactive)
